Only some compounds are listed: those with a hit (about 1.5% of all), similar ones and a draw of the others.
TMEM16A act: activators or potentiators of mouse TMEM16A chloride channel | Q8BHY3 | HEK293 TMEM16A/YFP-H148Q/I152L, iodide quench fluorescence; stronger effect = lower value | 340,000 compounds, 0.3% hits | B-score at 10 µM | AID 623877;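 active = fluorescence-ratio B-score plate-corrected deviation score at least 3 library SD below zero, with starting fluorescence score within 5 deviations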;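 note: channel opened by trigger with iodide after compound preincubation; score built on the fluorescence ratio of max minus min over baseline; more negative score means more quench and so TMEM16A activation or potentiation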
ABCB6 inh MLPCN: blocks the human ABCB6 transporter; AID 602162; 360,000 compounds, 0.19% hits; K562-ABCB6 porphyrin accumulation, flow cytometry, 1 h; stronger effect = lower value; fluorescence ratio to DMSO, % at 10 µM;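 active = fluorescence ratio to DMSO below 75%, the collection mean minus 3 SD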;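 note: signal is porphyrin accumulated inside mitochondria; 100% equals median channel fluorescence of DMSO control wells; lower ratio means ABCB6 inhibition with less porphyrin fluorescence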
iPSC survival up: increases survival of single human iPS cells | survival enhancement, % at 20 µM | 360,000 compounds, 0.044% hits | AID 602274 | hiPSC single-cell survival, ATPlite luminescence; 100% = ROCK inhibitor wells, 0% = DMSO; in the data active = survival enhancement above about 18%;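 note: cells exposed to compounds for 16 hours before the ATP read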
DAGLB inh: blocks human DAGLB lipase activity; HEK293T DAGLB membrane lysate, EnzChek fluorogenic substrate; inhibition, % at 5.17 µM; 340,000 compounds, 0.059% hits; AID 504411; in the data active = inhibition above about 34%;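 note: 0% = enzyme with vehicle and 100% = wells lacking enzyme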
ANO1 block: blocks the mouse calcium-activated chloride channel TMEM16A. 310,000 compounds, 1.2% hits. normalized B-score (activity score, 25-100; higher = stronger inhibition) at 10 µM. Q8BHY3. AID 588511. HEK293 TMEM16A/YFP iodide influx fluorescence, ionomycin;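 active = ratio plate-corrected score three or more library SD toward inhibition, starting fluorescence score within five deviations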;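 note: score derived from kinetic fluorescence span divided by baseline fluorescence per well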
TMEM16A reconf: re-confirmation of mouse TMEM16A chloride channel inhibitors; AID 652189; inhibition, % at 10 µM; HEK293 TMEM16A/YFP-H148Q, iodide quench fluorescence; ionomycin added to raise cell calcium; shares compounds with ANO1 block; 2,300 compounds, 39% hits;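 active = mean duplicate percent inhibition, scaled so buffer wells are 0 and the reference blocker 100, over three buffer SD above buffer mean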
HEK293 Ca mobil: calcium mobilization counter-screen hit for TMEM16A inhibitor series; TMEM16A/YFP HEK293, Fluo4 calcium mobilization; calcium response (% of ionomycin), % at 10 µM; 2,300 compounds, 2% hits; shares compounds with ANO1 block;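 active = duplicate-averaged calcium signal over 20% of the ionomycin maximum, relative to buffer baseline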;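 note: each well's signal is peak minus trough fluorescence divided by its pre-addition baseline; 0% = buffer wells and 100% = ionomycin wells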
Parental YFP cnt: acts in parental YFP-HEK293 cells lacking TMEM16A, counter-screen | 2,300 tested, under 10 active | iodide YFP quench, ionomycin | shares compounds with ANO1 block | YFP ratio F(max-min)/F0 at 10 µM | AID 652233;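 active = yellow fluorescent protein signal ratio exceeding the buffer control mean by over 5 SD of those controls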;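 note: ratio is mean of duplicate wells from kinetic YFP trace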
ClC-1 inh: rat ClC-1 inhibition, TMEM16A specificity screen; 2,300 tested, under 10 active; AID 652236; CHO ClC-1-YFP, iodide influx fluorescence quench; iodide control reads 0, buffer control 100; ratio percent, % at 10 µM; shares compounds with ANO1 block;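 active = duplicate-mean ratio percent above the mean of iodide-only control wells, which defines zero, plus 5 of their SD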;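 note: higher percent means stronger block of ClC-1 iodide influx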
Target sequence (P35524 whole entry, looked up): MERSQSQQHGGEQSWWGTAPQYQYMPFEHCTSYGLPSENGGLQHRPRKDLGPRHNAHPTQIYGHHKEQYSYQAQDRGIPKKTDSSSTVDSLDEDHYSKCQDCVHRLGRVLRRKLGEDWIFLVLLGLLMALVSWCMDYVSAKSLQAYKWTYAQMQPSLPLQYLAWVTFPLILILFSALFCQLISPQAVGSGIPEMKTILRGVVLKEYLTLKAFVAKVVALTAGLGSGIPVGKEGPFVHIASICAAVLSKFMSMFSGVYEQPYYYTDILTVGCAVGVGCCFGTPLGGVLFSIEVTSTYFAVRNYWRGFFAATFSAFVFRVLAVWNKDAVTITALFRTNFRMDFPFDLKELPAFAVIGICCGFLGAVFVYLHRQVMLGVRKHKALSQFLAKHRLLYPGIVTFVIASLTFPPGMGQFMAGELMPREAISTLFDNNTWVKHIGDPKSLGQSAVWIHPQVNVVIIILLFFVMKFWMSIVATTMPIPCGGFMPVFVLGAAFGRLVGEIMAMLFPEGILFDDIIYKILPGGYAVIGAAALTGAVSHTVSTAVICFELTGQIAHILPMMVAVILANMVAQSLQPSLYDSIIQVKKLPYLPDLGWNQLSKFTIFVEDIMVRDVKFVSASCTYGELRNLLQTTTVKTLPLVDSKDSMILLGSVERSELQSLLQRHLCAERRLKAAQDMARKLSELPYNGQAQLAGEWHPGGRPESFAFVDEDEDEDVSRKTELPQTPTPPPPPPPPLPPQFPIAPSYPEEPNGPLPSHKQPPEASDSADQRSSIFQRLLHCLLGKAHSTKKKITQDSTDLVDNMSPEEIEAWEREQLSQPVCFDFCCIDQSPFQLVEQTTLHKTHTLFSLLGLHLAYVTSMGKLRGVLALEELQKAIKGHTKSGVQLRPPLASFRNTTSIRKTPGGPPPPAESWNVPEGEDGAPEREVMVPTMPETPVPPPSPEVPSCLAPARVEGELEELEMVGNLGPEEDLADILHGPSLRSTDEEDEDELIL
Starred values were filed as active, the others as inactive; i = inactive; . = no result shown; ! = a repeat was not active.

SMILES | TMEM16A act | ABCB6 inh MLPCN | iPSC survival up | DAGLB inh | ANO1 block | TMEM16A reconf | HEK293 Ca mobil | Parental YFP cnt | ClC-1 inh
Cc1ccc(C)c(S(=O)(=O)C(C#N)c2nc3ccccc3nc2N2CCOCC2)c1 (stereo unspecified) | i | 99 | 3 | 8 | 25* | 22%* | i | -0.89 | -14
CC(C)C(=O)Nc1ccc2c(c1)nc1n2CCSC1 | i | 101 | 1 | 2 | i | . | . | . | .
CCN1CC(C)(C)N(C(=O)c2ccccc2)CC1(C)C | i | 91 | 0 | -1 | . | . | . | . | .
CC1(C)CC(n2c(NCCO)nc3c(c2=O)C2(CCCC2)Cc2ccccc2-3)CCO1 (stereo unspecified) | i | 87 | 2 | -1 | i | . | . | . | .
Cc1cc(C(=O)CSc2nc3ccccc3[nH]2)c(C)n1CC1CCCO1 (stereo unspecified) | i | 93 | -1 | 0 | 25* | i | i | -1.2 | -30
COCCn1c(CN2CCN(c3ccc(OC)cc3)CC2)nc2c1c(=O)n(C)c(=O)n2C | i | 89 | 0 | 0 | 25* | i | i | -1.2 | -3
Cc1c(N(C)S(=O)(=O)c2cc(C(=O)N3CCCC3)ccc2Cl)c(=O)n(-c2ccccc2)n1C | i | 97 | 1 | 2 | i | . | . | . | .
NC(=O)NC(=O)COC(=O)CCCc1c[nH]c2ccccc12 | i | 97 | 3 | 3 | 100* | i | i | -1 | -14
CCOc1ccc(NC(=O)CNC(=O)c2nn(-c3ccc(OC)c(OC)c3)c(=O)c3ccccc23)cc1 | i | 92 | 1 | 6 | i | . | . | . | .
C[C@@H](c1ccccc1)N1C[C@@H](COCc2ccccc2)Oc2cc(N3CCC[C@H]3CO)ccc2S1(=O)=O | . | 88 | 0 | . | . | . | . | . | .
C=CCn1c(COc2ccc(F)cc2)nnc1SCC(=O)NC1CCCC1 | i | 98 | 0 | -2 | i | . | . | . | .
O=S(=O)(c1ccc(SCc2cccc(Cl)c2)nc1)N1CCCC1 | i | 97 | 0 | -10 | . | . | . | . | .
O=c1[nH]c(=S)[nH]c2nc(-c3ccccc3)cnc12 | i | 98 | 0 | 2 | i | . | . | . | .
CCOC(=O)c1c(C)n(CC(COC(C)=O)OC(C)=O)c2ccc(OC(C)=O)cc12 (stereo unspecified) | i | 97 | 0 | -1 | 25* | i | i | -1.2 | -16
COc1ccc(C(=O)Nc2ccc(OCC(F)(F)C(F)F)c(C(F)(F)F)c2)cc1OC | i | 87 | 5 | -1 | i | . | . | . | .
Cn1ccc2c(-c3ccc(CO)cc3)cc3c(c21)C1CCC3C1 (stereo unspecified) | . | 97 | 5 | . | . | . | . | . | .
Cn1nc(C(F)(F)F)c(-c2cccc(C(F)(F)F)c2)c1NC(=O)c1ccco1 | i | 100 | 0 | -6 | i | . | . | . | .
Cc1ccc(S(=O)(=O)N(Cc2ccc(F)cc2)Cc2ccco2)cc1 | i | 101 | 3 | -12 | 100* | i | i | -1.1 | -10
CCCC(=O)OC1CC(C)N(C(=O)c2ccccc2)c2ccc(C)cc21 (stereo unspecified) | i | 104 | 0 | -7 | i | . | . | . | .
NS(=O)(=O)c1cc(C(=O)NCC2CCCCC2)ccc1Cl | i | 95 | -1 | -1 | i | . | . | . | .
CCCCCOC(=O)C1C(c2ccccc2)C(C(=O)O)C1c1ccccc1 (stereo unspecified) | i | 148 | -2 | 6 | 25* | i | i | -1.3 | -5
Cc1cc(C)cc(N(C(=O)c2csnn2)C(C(=O)NC2CCCCC2)c2cccnc2)c1 (stereo unspecified) | i | 105 | -1 | 0 | i | . | . | . | .
Cc1ccc(C)c(S(=O)(=O)C(C#N)c2nc3ccccc3nc2N2CC(C)OC(C)C2)c1 (stereo unspecified) | i | 99 | 2 | 3 | 25* | 18%* | i | -1 | -18
CC(C)(C)c1ccc(OCc2ccc(C(=O)NCc3cccnc3)o2)cc1 | i | 96 | -2 | -3 | 100* | i | i | -1.1 | -16
C1CCC(C(CC2CCCCN2)C2CCCCC2)CC1 (stereo unspecified) | i | 96 | -4 | 7 | 25*! | i | i | -1.1 | -10
SMILES | TMEM16A act | ABCB6 inh MLPCN | iPSC survival up | DAGLB inh | ANO1 block | TMEM16A reconf | HEK293 Ca mobil | Parental YFP cnt | ClC-1 inh
CCCC/C(C)=N\NC(=O)CNS(=O)(=O)c1ccc([N+](=O)[O-])cc1 | i | 101 | 2 | 1 | 25* | i | i | -0.93 | 2
CC(C)CC(=O)c1c[nH]c(C(=O)NCCCN2CCOCC2)c1 | i | 98 | 0 | -2 | 25* | i | i | -0.99 | -10
Cc1ccc(S(=O)(=O)Cc2ccc(C(=O)OCc3ccccc3)cc2)cc1 | i | 89 | 2 | -13 | 25* | 44%* | i | -0.88 | -14
CC(=O)Nc1c(Cl)c(Cl)c2c(c1Cl)Cc1cc(Cl)ccc1-2 | i | 100 | 0 | -2 | . | . | . | . | .
CNCCNC[C@H](Cc1cccc2ccccc12)NCCc1ccccc1 | i | 97 | -6 | 1 | . | . | . | . | .
CCCS(=O)(=O)NC(=O)C1(C)CCN1C(=O)Cc1ccc(Cl)cc1Cl (stereo unspecified) | . | 99 | 0 | . | . | . | . | . | .
Oc1ccccc1C1=NCCNC(C(F)(F)C(F)F)=C1 | i | 91 | -2 | 5 | i | . | . | . | .
CCOc1ccc(Br)cc1S(=O)(=O)N1CC(C)OC(C)C1 (stereo unspecified) | i | 93 | 5 | 0 | 100* | i | i | -1.1 | -10
Cc1nc2cc(-c3ccsc3-n3c(C)ccc3C)[nH]n2c(=O)c1Cl | i | 98 | 4 | 14 | 100* | 20%* | i | -0.91 | -14
CC(C)(C)n1ncc2c(=O)n(CC(=O)NCCc3ccccc3)cnc21 | i | 95 | 4 | -2 | i | . | . | . | .
CCOC(=O)c1cc(C#N)c(SC)nc1C | i | 98 | -1 | -6 | i | . | . | . | .
CN=C1S/C(=C\c2ccc(O)c(Br)c2)C(=O)N1C | i | 95 | 0 | -2 | 25* | i | i | -1 | -10
CN(c1ccccc1)S(=O)(=O)c1ccc(NC(=O)c2ccccc2)cc1 | i | 94 | -1 | 1 | i | . | . | . | .
Cc1nn(-c2ccccc2)c(C)c1/C=N\N1CCN(c2ccc(Cl)cc2)CC1 | i | 91 | -2 | 3 | 25* | i | i | -1.1 | -10
Cc1cc(Cl)ccc1OCCCC(=O)Nc1cccnc1 | i | 85 | 0 | -3 | 25* | 22%* | i | -0.86 | -2
O=C(OCCN1CCN(c2ncc(C(F)(F)F)cc2Cl)CC1)c1ccc(Cl)cc1 | i | 96 | 4 | -29 | 100* | i | i | -1.1 | -6

Source: PubChem (several laboratories)
